Measured values from the supplement of paper PMC11172423.
Values without a mark were called inactive.

Columns and labels:
[1] = test system: Falciformispora senegalensis CBS197.79; assay: growth relative to untreated control; higher = less inhibition, active = 20 or less
Summary of the method: (§1)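 Growth was expressed as metabolic activity relative to the untreated growth control, with both corrected using a blank of medium plus dye. Hyphal fragments of M. mycetomatis MM55 or F. senegalensis CBS197.79 were suspended to 68–72% transmission at 660 nm in colourless RPMI 1640 containing L-glutamine and MOPS. In 96-well plates they were exposed to compound at 100 or 25 µM for 7 days at 37 °C, and viability was read with MTS (2 h, 490 nm) or resazurin (600 nm).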

[2] = test system: Madurella mycetomatis MM55; assay: as above
Summary of the method: as §1

Compound	growth ([1]; 25 µM) [%]	growth ([1]; 100 µM)	growth ([2]; 25 µM)	growth ([2]; 100 µM)
O=C(NC1CCN(CCOc2ccc(Cl)cc2)CC1)c1c[nH]c2ccncc2c1=O	73.5	84.8%	90.2%	102%
O=C(Nc1ncccc1O)c1ccc(Cn2cccn2)cc1	87.3	86.4%	93.2%	123%
N#C/C(C(=O)c1ccccc1Cl)=C1\NC(c2ccccc2)=CS1	90.5	100%	79.7%	45.4%
Cc1nc2ccccc2n1Cc1ccc(Cl)cc1	106	76.5%	76.5%	5.04% (active)
CS(=O)(=O)c1ccc(-c2cnn3c2NC(c2cccc(S(=O)(=O)C4CC4)c2)CC3)cc1 (stereo not drawn)	72.5	88.1%	97.1%	82.5%
COc1c(C)c2c(c(O)c1C/C=C(\C)CCC(=O)O)C(=O)OC2	102	107%	88%	94.6%
OC[C@H]1NC[C@H](O)[C@@H](O)[C@H]1O	94.7	100%	101%	91.1%
CC(C)(C)NCc1cc(Nc2ccnc3cc(Cl)ccc23)c2c(c1O)CCCC2	106	101%	113%	95.1%
COc1ccc(-c2ccc3c(-c4ccc(F)cc4)cnc(N)c3c2)cn1	94.3	75.2%	88.1%	38.6%
CN(C)CCCN1c2ccccc2CCc2ccc(Cl)cc21	51.5	12.5% (active)	38.1%	3.39% (active)
NC1CCc2nc(-c3cccnc3)nc(Nc3ccc(C(F)(F)F)cc3)c2C1 (stereo not drawn)	102	13.8% (active)	71.4%	5.34% (active)
C/C=C/C[C@@H](C)[C@@H](O)[C@H]1C(=O)N[C@@H](CC)C(=O)N(C)CC(=O)N(C)[C@@H](CC(C)C)C(=O)N[C@@H](C(C)C)C(=O)N(C)[C@@H](CC(C)C)C(=O)N[C@@H](C)C(=O)N[C@H](C)C(=O)N(C)[C@H](CC(C)C)C(=O)N(C)[C@@H](CC(C)C)C(=O)N(C)[C@@H](C(C)C)C(=O)N1C	113	94.5%	79%	68.9%
Nc1nc2ccccc2n1CC(O)c1ccc(Cl)cc1Cl (stereo not drawn)	82.1	30.8%	95.4%	6.46% (active)
CCOc1ccccc1NC(=O)Cn1c(=O)n(Cc2ccccc2)c(=O)c2c(C)c(C(=O)N(C)C)sc21	92.1	108%	104%	109%
CN(C)CCCN1C(=O)c2[nH]nc(-c3ccc(Cl)cc3O)c2C1c1ccc(Cl)cc1 (stereo not drawn)	83.3	25.4%	68%	6.84% (active)
NC1(c2ccc(-c3nc4ccn5c(O)nnc5c4cc3-c3ccccc3)cc2)CCC1	104	14% (active)	79.3%	3.13% (active)
CN(C)C(=O)COC(=O)Cc1ccc(OC(=O)c2ccc(NC(=N)N)cc2)cc1	112	108%	77.6%	93.2%
CO[C@@H](C(=O)N1Cc2[nH]nc(NC(=O)c3ccc(N4CCN(C)CC4)cc3)c2C1)c1ccccc1	103	102%	94%	77.7%
C[C@H](/N=C(\N)c1cc2c(F)cc(F)cc2[nH]1)c1ccccc1	98.5	15.3% (active)	35%	5.98% (active)
CCOC(=O)C1=C(CC)NC2=C(C(=O)CC(C)(C)C2)C1c1ccc(Br)cc1 (stereo not drawn)	82.3	87%	106%	73.2%
N#Cc1ccc(-c2ccc3nc(Oc4ccc(C(F)(F)F)cn4)cn3c2)nc1	101	109%	32.3%	82.2%
N#Cc1c(N)nc(NC2CC2)nc1N	99.7	92.9%	91.3%	95.4%
CC(C)(C)Nc1ncc2nc(Nc3cccc(C(F)(F)F)c3)n(CC3CCNC3)c2n1 (stereo not drawn)	94.5	91.5%	114%	3.65% (active)
NS(=O)(=O)c1cc2c(cc1Cl)NC=NS2(=O)=O	103	103%	108%	96.2%

Compound	growth ([1]; 25 µM) [%]	growth ([1]; 100 µM)	growth ([2]; 25 µM)	growth ([2]; 100 µM)
CNC(=O)c1cc(Oc2ccc(NC(=O)Nc3ccc(Cl)c(C(F)(F)F)c3)cc2)ccn1	103	94.4%	45.7%	35.1%
CC(C)NCc1cccc(-c2ccc(NC(=O)c3cccc(C#N)c3)cc2)c1	86.2	27.9%	87.5%	5.95% (active)
Cc1nn(C2CCS(=O)(=O)C2)c(C)c1C1Nc2ccccc2C(=O)N1Cc1ccc2c(c1)OCO2 (stereo not drawn)	84.3	93.6%	82.2%	91.4%
CCOC(=O)c1c(CSc2ccccc2)n(C)c2cc(Br)c(O)c(CN(C)C)c12	103	97.8%	98.5%	75.4%
CCN1CCC(c2cc(C)c3nc(-c4cc5c(C)nc(C)cn5n4)cc(=O)n3c2)CC1	104	107%	80.2%	89.8%
COC(=O)C1=C(C)NC(C)=C(C(=O)OCCN2CCN(C(c3ccccc3)c3ccccc3)CC2)C1c1cccc([N+](=O)[O-])c1 (stereo not drawn)	94	99.1%	81.7%	86.7%
CCSC1CCCCC1NCCn1c(=O)oc2cccnc21 (stereo not drawn)	91.3	90.9%	37.9%	93.1%
COc1cc2c3cc1Oc1c(OC)c(OC)cc4c1[C@@H](Cc1ccc(O)c(c1)Oc1ccc(cc1)C[C@@H]3N(C)CC2)N(C)CC4	99.1	12.6% (active)	88.9%	5.99% (active)
Oc1nc2ccccc2n1C1CCN(CCCC(c2ccc(F)cc2)c2ccc(F)cc2)CC1	101	100%	7.07% (active)	64.9%
Cc1cnc2nc(NC3COc4ccccc43)nc(NC(C3CC3)C3CC3)c2c1 (stereo not drawn)	83.2	33.4%	7.72% (active)	8.15% (active)
CCOc1ccc(C=C2NCCc3cc(OCC)c(OCC)cc32)cc1OCC	112	106%	73.2%	48%
CCC1=C(c2ccc(C)cc2)S(=O)(=O)N=C1N1CCC(C(=O)NCCN2CCCCC2C)CC1 (stereo not drawn)	86.3	88.6%	88%	81.9%
C[C@@H](c1nc(-c2ccc(C#N)cc2)cs1)[C@](O)(Cn1cncn1)c1ccc(F)cc1F	49.9	52.3%	3.04% (active)	5.78% (active)
O=C(Nc1ncccc1O)c1ccc(S(=O)(=O)NCCc2cccs2)cc1	88.7	88.7%	128%	70.6%
CCOC(=O)N1CCC(=C2c3ccc(Cl)cc3CCc3cccnc32)CC1	106	104%	54.3%	6.05% (active)
CN(C)C1CC(NC(=O)c2ccc(Nc3nccc(-c4ccc(Cl)c(C(F)(F)F)c4)n3)cc2)C1 (stereo not drawn)	96.6	102%	7.71% (active)	6.2% (active)
CC(C)CC(NCCc1ccccc1O)c1ccccn1 (stereo not drawn)	99.8	78.8%	41.8%	41.6%
COc1cccc2c1CCCC2CCCN1CCN(C2CCCCC2)CC1 (stereo not drawn)	101	103%	75.4%	68.7%
CCN(CC)Cc1cc(Nc2ccnc3cc(Cl)ccc23)ccc1O	89.8	88.3%	81.3%	43.4%
CCN1C(=O)N(CCC(C)C)C2(CCN(Cc3cc(O)cc(Cl)c3)CC2)C1=O	91	92.9%	99.4%	104%
CCc1nn2c(Nc3ccncc3)cc(C)nc2c1-c1ccccc1	88.3	92.6%	96.8%	75.7%
CC(C)(C)NCc1ccc(Nc2ccnc3cc(Cl)ccc23)cc1O	95.8	17.1% (active)	79.1%	3.73% (active)
CC(C)CN(C[C@@H](O)[C@H](Cc1ccccc1)NC(=O)O[C@H]1CO[C@H]2OCC[C@H]21)S(=O)(=O)c1ccc(N)cc1	97.7	101%	130%	90.5%
